PLK1 PBD inh: qHTS for Inhibitors of PLK1-PDB (polo-like kinase 1 - polo-box domain): Primary Screen; Plk1 PBD binding of FITC phosphopeptide, fluorescence polarization; Potency, µM, actives largely listed as inhibitors; actives 2.8% (n = 360,000); note: series mostly up to about 57 µM; nearly all actives have a fitted effect of over 65% in size
12-LOX inh: Primary qHTS assay for inhibitors of human arachidonate 12S-lipoxygenase (ALOX12): Round 2; Polyunsaturated fatty acid lipoxygenase ALOX12 (Homo sapiens), P18054; purified 12hLO, xylenol orange hydroperoxide absorbance; Potency, µM (titrated, usually from 108 µM), usual class: inhibitors; actives 1.1% (n = 580,000); AID 1671190, 2021
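Hydroperoxide product was detected by ferrous iron/xylenol orange as the 573 to 405 nm absorbance ratio. Arachidonic acid at 40 uM (final) was turned over for 30 min at room temperature by 150 nM human 12hLO, pH 7.0 Hepes buffer, after 15 min compound preincubation.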
G9a inh: qHTS Assay for Inhibitors of Histone Lysine Methyltransferase G9a. G9a H3K9 monomethylation, AlphaScreen, 2 h. actives 8.8% (n = 350,000). Potency, µM (top dose mostly 102 µM), hits mostly inhibitors; note: nearly all actives have a fitted effect of over 75% in size
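AlphaScreen detection with an anti-monomethyl H3K9 antibody quantified product after a 2 h room-temperature reaction containing 500 nM biotinylated H3K9 peptide, 20 µM SAM and 20 nM enzyme, which had been preincubated 15 min with compound.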
BAZ2B block: qHTS Assay for Inhibitors of BAZ2B | AlphaScreen BAZ2B-H3K14Ac peptide displacement | Potency, µM (titrated, usually from 114 µM), usual class: inhibitors | actives 4.4% (n = 360,000) | AID 504333, 2011; note: nearly all actives have a fitted effect of over 60% in size
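Inhibition is scored as reduced AlphaScreen emission. The BAZ2B/b-H3(5-23)K14Ac complex (50 nM each) in PBS pH 7.4, 0.01% Tween-20 meets compound (up to 110 uM) for 30 min at RT before bead addition.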
HP1b chromo inh: HTS for Inhibitors of HP1-beta Chromodomain Interactions with Methylated Histone Tails; Chromobox protein homolog 1 (Homo sapiens), P83916; AlphaScreen HP1-beta / biotin-H3K9me3 peptide binding; actives 0.56% (n = 390,000); Potency, µM (doses to about 114 µM), usual class: inhibitors; AID 540317, 2011; note: nearly all actives have a fitted effect of over 70% in size
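Compound inhibition of the preformed complex between 50 nM HP1-beta and 50 nM biotinylated H3K9me3 peptide was read by AlphaScreen. Buffer was PBS pH 7.4 with 0.01% Tween-20. Incubations ran 30 min at room temperature, with 10 ug/mL donor/acceptor beads.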
JMJD2A Tudor inh: qHTS Assay for Inhibitors of JMJD2A-Tudor Domain | AlphaScreen JMJD2A-Tudor / H3K4me3 peptide binding | actives 4.4% (n = 390,000) | Potency, µM (series often up to 114 µM), hits mostly inhibitors; note: nearly all actives have a fitted effect of over 50% in size
A number is an active result; n = inactive; u = inconclusive; x = not tested or not shown; [ ] = another dose, or the depositor's remark. Sampled rows, rich in hits. Any-hit rate of the full collection: about 9%. Calls come from the whole dose curve; as a rule, active = well fitted curve in the direction sought with a large enough effect; inconclusive = small, poorly fitted or top-dose-only effect, or another doubt; inactive = no such curve, though single readings can be large; an effect the other way counts as inactive or inconclusive.

SMILES | PLK1 PBD inh | 12-LOX inh | G9a inh | BAZ2B block | HP1b chromo inh | JMJD2A Tudor inh
CC(NC(=O)Nc1cccc(F)c1)c1ccc2c(c1)OCO2 (stereo not drawn) | n | n | x | n | n | n
COc1ccc(NC(=O)CSc2n[nH]c(-c3ccccn3)n2)cc1 | n | n | n | 3.5µM | n | 4µM
COc1ccc(C2=Nc3ccccc3N(C(=O)c3ccc4c(c3)OCO4)C2C(=O)Nc2c(C)cccc2C)cc1 (stereo not drawn) | n | n | x | x | x | x
COc1ccccc1CNC(=O)COC(=O)c1cc(-c2ccco2)nc2ccccc12 | u | u | 13µM | 40µM | u | 20µM
Cc1cc(S(=O)(=O)N(C)CC2CCOC2)ccc1F (stereo not drawn) | x | n | x | x | x | x
O=c1[nH]n2c(C(F)(F)F)cc(C3CC3)nc2c1N=Nc1ccccc1 | n | n | n | u | n | u
Cc1cc(-c2cccc(CCOc3cnc4c(ccn4CC(=O)O)c3)c2)ccn1 | x | n | x | x | x | x
CC(C)OC(=O)c1cccnc1SCc1cc(=O)n2ccccc2n1 | n | n | 50.1µM | n | n | n
CC(C)C(=O)c1ccc(O)c(O)c1 | n | u | x | n | n | u
Cc1nc(N2CCN(C)CC2)c2sc(=S)n(C)c2n1 | n | x | n | n | n | n
CCOC(=O)C(C(=O)OCC)C(C)(C)/C(C)=N\Nc1ccc([N+](=O)[O-])cc1[N+](=O)[O-] | n | n | u | 10µM | 35µM | 32µM
Cn1c(CSCc2ccc(Cl)cc2)n[nH]c1=S | n | u | 10µM | n | n | u
CCCC1=[N+](CC(=O)c2ccccc2)CCn2cccc21 | n | n | n | n | n | n
CCn1c(SCC(=O)N/N=C/c2ccccc2OCC(=O)O)nnc1-c1ccc(OC)cc1 | n | n | n | 56µM | n | n
CC1CN(c2c3c(nc4ncnn24)CCCC3)CC(C)O1 (stereo not drawn) | n | n | 3.2µM | n | n | n
O=C(c1ccc(Cn2c(=S)[nH]c3ccc(N4CCOCC4)cc3c2=O)cc1)N1CCN(c2ccc(F)cc2)CC1 | n | n | n | n | n | n
Cc1cccc(C)c1N1CCN(C(=O)N2CCOCC2)CC1 | u | n | 35µM | n | n | u
CCN(CC)CCNS(=O)(=O)c1ccc(Cl)cc1 | n | u | u | n | n | n
COC(=O)c1c(-c2ccc(C)cc2)csc1NC(=O)c1c(-c2ccccc2)noc1C | x | n | u | n | x | x
COc1ccccc1NC(=O)CSCc1cc(=O)n2c(C)csc2n1 | n | n | n | n | n | n
Cc1ccc(C)c(N2CCN(CCCNC(=O)Cn3c(-c4cccs4)cc4ccccc43)CC2)c1 | x | n | u | 35.5µM | n | u
CS(=O)(=O)N1N=C(c2ccco2)CC1c1ccccc1 (stereo not drawn) | n | n | u | n | n | n
COC(=O)c1ccc(C2/C(=C(/O)c3ccc4c(c3)CC(C)O4)C(=O)C(=O)N2Cc2cccnc2)cc1 (stereo not drawn) | n | x | 71µM | n | n | u
O=C(CCCn1c(=S)[nH]c2ccsc2c1=O)NC1CCCCC1 | n | n | x | n | n | n
Cc1c(C(=O)OCC(=O)Nc2ccc(N3CCOCC3)cc2)oc2ccccc12 | n | n | n[0.501 µM] | n | n | n
SMILES | PLK1 PBD inh | 12-LOX inh | G9a inh | BAZ2B block | HP1b chromo inh | JMJD2A Tudor inh
CC1CC(C)(C)CC2(C1)NC(=O)N(CC(=O)Nc1ccc(N3CCCCC3)cc1)C2=O (stereo not drawn) | n | n | 45µM | u | u | u
COc1ccc(/C=N/n2c(C)nnc2C)c(OC)c1OC | n | n | n | n | n | n
Cc1c(Br)cc(C(=O)O)cc1Br | x | n | x | x | x | x
C/C(=N\Nc1ccc(C(F)(F)F)cc1[N+](=O)[O-])C(C)C | n | n | 11µM | 10µM | 40µM | u
Cc1ccc(S(=O)(=O)Nc2ccc(N3CCOCC3)cc2)cc1 | n | n | 79µM | 56µM | n | n
CCOc1cnc(-c2ccc(OC)cc2)o1 | n | n | n | n | n | n
CCOc1c(Cl)cc(CNCc2ccncc2)cc1OC | n | n | 56µM | n | n | n
CCCS(=O)(=O)N1CCN(Cc2ccco2)CC1 | n | u | 14µM | 50µM | u | u
CCCN1CNc2c(c(=O)[nH]c(=S)n2CCC(C)(C)C)C1 | x | x | x | x | n | n
COc1ccc(N2CCN(C(=O)C3CC(=O)N(c4ccc(C)cc4)C3)CC2)cc1 (stereo not drawn) | n | n | u | x | n | n
O=c1c2cnn(-c3ccccc3)c2ncn1Cc1ccccc1F | n | n | n | n | n | n
O=C(CSCc1cnn(-c2ccccc2)c1-n1cccc1)NCC1CCCO1 (stereo not drawn) | n | n | 50µM | n | n | n
c1ccc(COc2ccc(OCCCn3cncn3)cc2)cc1 | n | n | n | n | n | n
CC1Sc2ccc(S(=O)(=O)CCC(=O)Nc3ccccc3Cl)cc2NC1=O (stereo not drawn) | 26.7µM | n | n | n | n | n
COc1ccc(C(=O)Nc2ccc(C)c(S(=O)(=O)N3CCOCC3)c2)cc1S(=O)(=O)N1CCCC1 | n | n | x | x | n | n
Cc1ccc(NS(=O)(=O)c2ccc3[nH]c4c(c3c2)CCCCCC4)cc1C | x | n | u | n | n | u
Cc1ccc(Cc2c(-c3ccco3)nc3c4ccccc4ccn23)cc1 | n | 5µM | x | x | x | x
CC[C@]12c3[nH]c4ccccc4c3CCN1C(=O)C(CC(=O)NC(C)(C)C)C[C@@H]2C(=O)N1CCN(C(=O)C2CC2)CC1 (stereo partly drawn) | n | n | x | x | n | n
CCCCNc1c2c3c(cccc3n(C)c1=O)C(=O)c1ccccc1-2 | 2.38µM | x | n | n | n | n
CN(Cc1nccs1)c1ncnc2ccc(-c3ccc4c(c3)OCO4)cc12 | x | x | x | x | x | 79µM
CC1C=CC(C)C(C(=O)O)C1C(=O)O (stereo not drawn) | u | n | u | 50µM | n | 45µM
O=C(COC(=O)COc1ccccc1)NC1CCS(=O)(=O)C1 (stereo not drawn) | n | n | x | x | n | n
COc1ccc(C2(CNC(=O)/C=C\c3ccco3)CCCC2)cc1OC | u | 44.7µM | 12.6µM | n | n | n
Nc1nonc1-n1nnc(C(=O)N/N=C/c2cccc(F)c2)c1CN1CCCC1 | n | n | x | x | n | n

Screening results: PubChem, National Center for Advancing Translational Sciences (NCATS)
